Assay results as given in ChEMBL document CHEMBL3988442, “University of Dundee, Small-Polar-MMV Screening Library” (2021).
“And” between values parts separate entries of the source, which are not always exact repeats. Identical values can stand only once. About 290 (0.85%) of roughly 34,000 compounds showed an effect of 50% or more. The sample holds strong results, similar compounds and a random draw of the others, so the mix is not that of the screen.

System: Plasmodium falciparum
Assay: Plasmodium falciparum sporozoite viability assay
Assay type: functional, organism-based
Set-up: scale not given: in the data most compounds retested in dose-response had high values

| SMILES | Percent Effect [%] | Percent Effect (10 mM as filed; unlikely as a test dose) |
| --- | --- | --- |
| O=C(c1[nH]nc(C2CC2)c1Cl)N1CCN(C2CC2)C(=O)C1 |  | 67.53% and 69.62% |
| Cc1nn2c(N3CCC(O)CC3)cc(-c3ccccc3)nc2c1C | -9.448 |  |
| CC(c1ccncn1)N(C)Cc1cc2cc3c(cc2[nH]c1=O)OCO3 (configuration not stated) |  | 36.77% and 42.23% and 61.28% |
| CS(=O)(=O)NC1CCCN(C(=O)NCc2ccoc2)C1 (configuration not stated) | 4.932 |  |
| CN(C)C(=O)N1CCN(Cc2cnc(-c3ccsc3)s2)CC1 | -10.41 |  |
| COc1ccc(Br)c(C(=O)NCC2CC2)c1 | 3.186 |  |
| Cc1ccc(CN(C)C(=O)CNC(=O)N2CCc3ccccc3C2)o1 | 1.19 |  |
| c1ccc2sc(CN3CCCC3c3noc(C4CC4)n3)nc2c1 (configuration not stated) |  | 57.55% and 55.22% and 51.03% |
| COc1ccc(-c2ccc(C3CNCCO3)nc2)cc1.Cl (configuration not stated) |  | 82.18% and 93.08% and 86.88% |
| Cc1nccc(N2CCCC(C)(C(=O)NC3CCCC3)C2)n1 (configuration not stated) | 2.213 |  |
| Cc1cccc(C(=O)Nc2ccc(OC3CCN(C)CC3)cc2)c1 |  | 84.14% and 90.45% and 76.34% |
| CC1COCCN1C(=O)COc1ccc(Oc2ccccn2)cc1 (configuration not stated) |  | 62.7% and 63.29% and 47.53% |
| COc1ccccc1OCCC(=O)N1CCCCC1c1nccs1 (configuration not stated) | -5.924 |  |
| c1cnc(-c2nc(CN3CCCC(N4CCCC4)C3)cs2)nc1 (configuration not stated) | 5.451 |  |
| Cl.Cl.Cn1nc(C2CNCCO2)cc1CCOc1ccc(Cl)cc1 (configuration not stated) | -1.356 |  |
| CCCc1ncc(CNC2(c3ccc(Cl)cc3)CCC2)cn1 | 9.707 |  |
| Cc1ncncc1C(=O)N1CCOC(C)(C(=O)NC2CCCC2)C1 (configuration not stated) | 12.89 |  |
| CC(=O)N1CCC(c2cc(C(F)(F)F)nc3nccn23)CC1 | 1.841 |  |
| CCOC(=O)CSc1ccc(-c2nc(C)no2)cn1 |  | -0.4631% and 0.4035% |
| CCOc1ncccc1C(=O)N1CCCC1Cn1nc(C)cc1C (configuration not stated) | -1.877 |  |
| Cn1c(-c2cc3n(n2)CCCN(CC(=O)O)C3)nc2ccccc21 |  | 91.97% and 88.48% |
| CCn1cc(C(=O)N2CCOC(c3nc(-c4cccs4)no3)C2)cn1 (configuration not stated) |  | 66.92% and 76% and 54.9% |
| Cc1cccc(-c2noc(CN3CCOCC3C)n2)c1 (configuration not stated) | 5.079 |  |

| SMILES | Percent Effect [%] | Percent Effect (10 mM as filed; unlikely as a test dose) |
| --- | --- | --- |
| COCC(=O)N1CCCC(C)(c2nncn2C)C1 (configuration not stated) | 4.813 |  |
| CCNc1cc2c(nn1)CCN(C(=O)c1ccc3c(c1)OCO3)C2 | 6.984 |  |
| CC(NC(=O)Nc1ccc(OC2CCCC2)cc1)c1nc[nH]n1 (configuration not stated) |  | 68.07% and 85.04% |
| COc1ccc(-c2cnc(N(C)C)nc2C2CNCCO2)cc1.Cl (configuration not stated) | 3.932 |  |
| Cn1cnc(S(=O)(=O)NCCCN2CCCCCC2=O)c1Cl | -2.417 |  |
| CCn1c(C)cc(C(=O)N2CCc3nnc(N)cc3C2)c1C |  | -3.903% and -4.783% and -13.87% |
| CN1CCC(c2cccc(NCc3nccn3C)n2)CC1 |  | 4.151% and -3.748% and -15.94% |
| CCc1ncc(CN(C)C2CCN(C(C)C)CC2)cn1.O=C(O)CC(O)(CC(=O)O)C(=O)O | 7.243 |  |
| Cn1ccnc1CN1CCN(CC(=O)NCc2cccs2)CC1 | 11.24 |  |
| Cc1nc(CN2CCC3(CC2)NC(=O)CC3c2cccnc2)cs1 (configuration not stated) | -8.123 |  |
| O=C(c1[nH]nc(C2CC2)c1Cl)N1CCCC1 |  | -32.9% and -32.97% |
| O=C(O)c1cccc(S(=O)(=O)N2CCOc3ccccc32)c1 | 8.824 |  |
| CN(Cc1cccs1)C(=O)Cn1cc(NC(=O)C(C)(C)C)cn1 | -1.695 |  |
| O=C(O)C(F)(F)F.O=C([C@H]1C[C@H]2OCC[C@H]2N(CCc2ccccc2)C1)N1CCCCO1 | -6.171 |  |
| O=C1NCCN2CCN(C(=O)NCCc3ccccc3)CC12 (configuration not stated) |  | 64.04% and 69.93% |
| CCc1cc(O)nc(C2CCCN2C(=O)c2cc(CC)on2)n1 (configuration not stated) | 0.3331 |  |
| CN1CCC(CCc2ccnc(NC(=O)c3ccccn3)c2)CC1 |  | 67.18% and 85.05% and 49.69% |
| Cc1ncncc1-c1ccnc(NC(C)C)n1 | -0.5927 |  |
| CN(C)c1cccc(C(=O)NCC(O)c2cccs2)c1 (configuration not stated) |  | 12.86% and 4.207% |
| CN1CCOC(C(=O)Nc2ccc3[nH]nnc3c2)C1 (configuration not stated) |  | -26.35% and -20.34% |
| CCN1CCCn2c(nc(CNC(=O)c3ccsc3)cc2=O)C1 | -13.03 |  |
| O=C(N[C@@H]1CC[C@@H](N2CCCC2)[C@@H]1O)c1cc2ccccc2[nH]1 | 4.476 |  |
| CCn1ncc2c1CCCC2NCc1cscn1 (configuration not stated) |  | -18.21% and -26.49% |

| SMILES | Percent Effect [%] | Percent Effect (10 mM as filed; unlikely as a test dose) |
| --- | --- | --- |
| O=C(O)C(F)(F)F.O=C(O)C(F)(F)F.O=C1CC2(CCN(Cc3cccnc3)C2)CN1c1ccc2c(c1)OCO2 (configuration not stated) | 12.41 |  |
| Cc1nc(N(CCC(N)=O)Cc2ccccc2)c2nc(C)oc2n1 | 2.982 |  |
| CN(C)C(=O)CN1CCC2(CC1)CN(S(C)(=O)=O)Cc1ccccc1O2 | -23.82 |  |
| COc1ccc(C(CO)NC(=O)Nc2cccc(C#N)c2)cc1 (configuration not stated) |  | 6.223% and 12.91% and -11.88% |
| Cc1cnn(CC2CCCCN2Cc2nc(C)c3ccccc3n2)c1 (configuration not stated) |  | 35.56% and 21.88% and 27.76% |
| O=C(c1ccc(C2CCCO2)s1)N1CCS(=O)(=O)CC1 (configuration not stated) |  | 6.394% and 9.158% and -11.41% |
| COCCN(C)c1ccc(NCc2cccnc2)nc1 |  | 21.13% and 22.11% |
| CCc1ocnc1C(=O)N1CCCC1c1noc(C(C)C)n1 (configuration not stated) | -5.615 |  |
| O=C(Cc1ccc(F)cc1)N1CCn2c(Cn3cncn3)cnc2C1 | 8.505 |  |
| Cc1nnc(CN(C)Cc2nc3c(s2)CCCC3)o1 |  | 69.64% and 55.12% and 51.62% |
| COCCN(C)C(=O)Nc1cc2c(cc1SC)OCCO2 |  | -20.76% and -19.13% |
| Cc1ccc(NC2CCN(C(=O)c3cnn(C(C)(C)C)c3)CC2)nn1 | -0.1023 |  |
| CCn1cc(NC(=O)Nc2ccc3c(c2)OCCO3)cn1 |  | 64.15% and 57.73% and 68.6% |
| CCOc1ccc(C#N)cc1NCC(=O)NC(=O)Nc1ccccc1 | -20.07 |  |
| Nc1nc2c(c3c1C(=O)NC3=O)CCC2 |  | 75.96% and 84.59% |
| COCC(=O)N1CC[C@@H]2O[C@H](COCc3ccncc3)CC[C@@H]21.O=C(O)C(F)(F)F | -3.886 |  |
| Cc1cccc2sc(NC(=O)CN3CCCC4(CC3)CNC(=O)O4)nc12 (configuration not stated) |  | 74.6% and 74.31% |
| Cc1ccc(CN2CCC3(CC2)CCN(C(=O)c2cccn2C)C3)cc1.O=C(O)C(F)(F)F | -1.664 |  |
| CCc1ncnc2c1CCN(S(=O)(=O)c1ccccc1)CC2 | 11.48 |  |
| COCCNC(=O)Nc1cc2c(cc1SC)OCCO2 |  | 98.06% and 101.8% and 101.9% |
| O=C(NCc1ccccc1F)N1CCC(C2OCCO2)CC1 | 0.1127 |  |
| CS(=O)(=O)NCc1cn2c(n1)CN(C(=O)c1ccc[nH]1)CC2 | -21.11 |  |
| CN(C)c1ncccc1CNS(=O)(=O)c1ccc(F)cc1F | 5.626 |  |

| SMILES | Percent Effect [%] | Percent Effect (10 mM as filed; unlikely as a test dose) |
| --- | --- | --- |
| CCN(CC)c1ccc(NC(=O)NCC2CCOC2)cn1 (configuration not stated) |  | -11.53% and -8.697% |
| NC(=O)c1ccc(CN2CCCC(O)C2)cc1 (configuration not stated) | -1.578 |  |
| COc1ccc(CN2C[C@@H]3OCCN(C)[C@@H]3C2)cc1.O=C(O)C(F)(F)F | -4.875 |  |
| Cn1cncc1CN1CCC(O)(Cn2nc(-c3cccs3)oc2=O)CC1.O=C(O)CC(O)(CC(=O)O)C(=O)O | -17.63 |  |
| Cc1ccccc1CCNC(=O)CN1CCCC(Cn2cncn2)C1 (configuration not stated) | 7.953 |  |
| CNC(=O)C1CCN(Cc2nc(-c3ccc(SC)cc3)oc2C)C1 (configuration not stated) |  | -17.68% and 5.16% and 2.023% |
| CN(Cc1noc(C2CC2)n1)C1CCN(CC(=O)N2CCOCC2)C1 (configuration not stated) | 4.316 |  |
| Cc1cc(C(=O)N2CCC3(C2)CN(c2cccnc2)C(=O)CN3C)[nH]n1.O=C(O)C(F)(F)F.O=C(O)C(F)(F)F (configuration not stated) | 9.444 |  |
| Cc1c[nH]nc1C1CCN(C(=O)C2CCOCC2)C1 (configuration not stated) | -9.491 |  |
| Cc1nc(CN2CCC2(CCCc2ccccn2)C(=O)N(C)C)co1 (configuration not stated) | 12.32 |  |
| c1cnn(CC2CN(c3ncnc4[nH]ccc34)CCO2)c1 (configuration not stated) | -8.614 |  |
| Cc1c(-c2cc(C(=O)N3CCc4ncc(Cl)cc4C3)on2)cnn1C | 3.017 |  |
| COc1ccc(NC(=O)c2cnc(C3CCN(C)CC3)nc2C)cc1 | -1.219 |  |
| CCOCC1c2c(cnn2C)CCN1C(=O)c1cc(C)on1.O=C(O)C(F)(F)F (configuration not stated) | 15.94 |  |
| OC[C@@H]1CCCN1c1ccc(-c2nc(CCc3ccccc3)no2)cn1 | -12.02 |  |
| CC(=O)Nc1cc(CCC2CCN(C(=O)c3ccccn3)CC2)ccn1 |  | 2.531% and -14.73% and -5.68% |
| O=C(Nc1ccc(N2CCCC2)nc1)N1CCc2sccc2C1 |  | -10.47% and -0.9103% and 2.706% |
| CN(CCc1ccccc1)Cc1c(C2CCNCC2)[nH]c2ncccc12.Cl | -0.2567 |  |
| CCn1ncc2c1CCCC2NCc1ccc(OC)c(C)c1 (configuration not stated) | 1.069 |  |
| Cc1nc(Nc2cnccn2)cc(C2CCN(c3ncccn3)C2)n1 (configuration not stated) | 4.755 |  |
| CC(=O)N1CCCN(C(=O)NCc2ccc(-c3ccn[nH]3)cc2)CC1 | 9.841 |  |
| COc1cccc(-n2c(C)cc(C(=O)NC(C)(C)C(N)=O)c2C)c1 | 5.357 |  |
| CN1CCN(Cc2cn3c(n2)CN(C2CCOCC2)CC3)CC1.O=C(O)C(F)(F)F.O=C(O)C(F)(F)F.O=C(O)C(F)(F)F | 10.57 |  |
